The values below come from PubChem BioAssay.

The source made the active and inactive calls. Unless noted, the rule behind the calls is not given here.

Assay [1] has as its system Wnt5a (protein binding on small-molecule microarray). Nature of the assay: small molecules binding Wnt5a protein – biophysical, small-molecule microarray, 635/667 nm fluorescence, primary screen (AID 1142).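 Note: fluorescence read at 667 nm with signal to noise per printed feature.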 As to conditions: 635 nm fluorescence, higher = more signal.
Assay [2] in a line: ATP-based viability of Huh7 replicon cells – cell-based, CellTiter-Glo luminescence, basal, 48 h, cytotoxicity control for HCV replication inhibitor project, primary screen (AID 1143).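 Note: Huh7 hepatoma cells carrying a hepatitis C replication reporter with no stimulus; test concentration not given here.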 As to conditions: higher = more signal, called active from +8 up or from −8 down.
The nature of assay [3]: Pseudomonas biofilm growth suppression – PAO1 strain, BacTiter-Glo luminescence, LB-PBS, primary screen (AID 1144). The note with it: P. aeruginosa PAO1 biofilm, 12 h, higher = more signal.
A short description of assay [4]: basal CRE-LacZ reporter activity in PC12 – cell-based, unstimulated, primary screen (AID 1145). As to conditions: no forskolin, luminescence, 4.5 h, higher = more signal, called active from +8 up or from −8 down.
Assay [5] can be described thus: forskolin-driven CRE-LacZ activity in PC12 – cell-based, CRE-LacZ reporter, forskolin-stimulated, primary screen (AID 1146).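 Note: PC12 cells with 6xCRE LacZ reporter stimulated by forskolin 10 µM; beta-galactosidase reporter signal reflecting CREB driven transcription.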 As to conditions: luminescence, 4.5 h, higher = more signal, called active from +8 up or from −8 down.
In assay [6] the target is Streptavidin (Streptomyces avidinii) (UniProt P22629). Nature of the assay: compounds binding control protein streptavidin – biophysical, small-molecule microarray, 635/667 nm fluorescence, artefact control for SMM compound annotation, primary screen (AID 1147).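 Note: signal reflects streptavidin binding to arrayed compounds as a control protein.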 As to conditions: higher = more signal.
Sequence of Streptavidin (Streptomyces avidinii) (P22629 whole entry, looked up): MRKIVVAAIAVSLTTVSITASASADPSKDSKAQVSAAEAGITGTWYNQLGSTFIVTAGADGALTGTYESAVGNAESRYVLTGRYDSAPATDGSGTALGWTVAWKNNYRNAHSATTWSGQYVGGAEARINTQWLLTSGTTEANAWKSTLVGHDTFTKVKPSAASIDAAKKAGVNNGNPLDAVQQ
Assay [7] is described as follows: probe aInhba binding on compound microarray – biochemical, small-molecule microarray, 635/667 nm fluorescence, primary screen (AID 1148).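 Note: score merges 667nm spot fluorescence with signal-to-noise for antibody binding to printed compounds.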 As to conditions: higher = more signal.
The target of assay [8] is Torsin-1A (Homo sapiens) (UniProt O14656). Nature of the assay: TOR1A wild-type binding on microarray – cell lysate, small-molecule microarray, lysate, 635/667 nm, primary screen (AID 1149). As to conditions: COS7 hTOR1A-WT lysate, 635 nm fluorescence, higher = more signal.
Sequence of Torsin-1A (Homo sapiens) (O14656 whole entry, looked up): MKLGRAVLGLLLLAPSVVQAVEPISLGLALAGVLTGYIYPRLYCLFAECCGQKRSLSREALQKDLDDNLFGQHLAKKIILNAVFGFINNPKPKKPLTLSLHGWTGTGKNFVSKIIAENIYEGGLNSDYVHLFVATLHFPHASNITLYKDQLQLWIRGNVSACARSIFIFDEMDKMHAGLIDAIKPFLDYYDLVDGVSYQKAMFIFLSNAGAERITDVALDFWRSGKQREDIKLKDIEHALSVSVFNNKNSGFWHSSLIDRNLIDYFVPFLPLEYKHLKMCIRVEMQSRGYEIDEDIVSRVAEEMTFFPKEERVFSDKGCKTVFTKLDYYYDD
The target is the same in assay [9]. Briefly: torsin A mutant lysate binding on microarrays – cell lysate, small-molecule microarray, COS7 lysate, 635/667 nm fluorescence, primary screen (AID 1150).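 Note: score pools 667 nm emission and signal to noise measuring lysate protein binding.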 The note with it: COS7 hTOR1A mutant lysate, 635 nm fluorescence, higher = more signal.
The subject of assay [10] is Sonic hedgehog protein (Shh). Briefly: Sonic hedgehog microarray binding compounds – biochemical, small-molecule microarray, 635/667 nm fluorescence, primary screen (AID 1151).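 Note: Shh protein binding to compounds spotted on small-molecule microarray slides; score combines spot fluorescence intensity with signal-to-noise across triplicate slides.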 As to conditions: 635 nm fluorescence, higher = more signal.

`COCC(=C=CC[C@@H](O)c1ccc(CO)o1)CCO`: the composite z-score in assay [1] was 0.0507; in assay [6], -0.618; in assay [7], -0.024; with Torsin-1A (Homo sapiens) [8] it was -0.117; with Torsin-1A (Homo sapiens) [9], -0.114; in [10], 2.2. Also, the z-score in assay [2] is -3.6 (inactive); in assay [3], -1.23 (inactive); in [4], 0.014 (inactive); in [5], -0.845 (inactive).

Turning to `CO[C@H]1O[C@H](CO)[C@@H](OC(=O)Nc2ccc(Oc3ccccc3)cc2)[C@H](OC(=O)Nc2ccccc2)[C@H]1OC(=O)Nc1ccccc1`, the composite z-score turned out to be 1.07 in [1]; 0.693 in [6]; 0.167 in assay [7]; 0.546 in the assay with Torsin-1A (Homo sapiens) [8]; 0.76 with Torsin-1A (Homo sapiens) [9]; 1.86 in assay [10]. The z-score is -5.1 (inactive) in assay [2], -2.24 (inactive) in assay [3], 0.512 (inactive) in assay [4] and -1.64 (inactive) in assay [5].

Consider `O=C(O)[C@@]1(Cc2ccccc2)N=C(c2ccc(OCCCO)cc2)O[C@H]1c1ccccc1`, for which the composite z-score was -0.243 in assay [1]; -0.28 in [6]; 0.166 in [7]; -0.184 with Torsin-1A (Homo sapiens) [8]; 1.4 with Torsin-1A (Homo sapiens) [9]; 0.422 in [10]. The z-score in assay [2] is -0.637 (inactive); in assay [3] it was -0.622 (inactive); in [4], -0.286 (inactive); in assay [5], -0.215 (inactive).

As for `CN1C=C(C(=O)OCCS(C)(=O)=O)C(C(=O)OCCS(C)(=O)=O)=CC(CCCO)=CC1C1CC1` (stereo not given), the composite z-score is -0.102 in assay [1]; 0.207 in assay [6]; -0.128 in assay [7]; -0.0089 with Torsin-1A (Homo sapiens) [8]; 0.344 with Torsin-1A (Homo sapiens) [9]; 0.501 in assay [10]. For the same molecule, the z-score in [2] was -0.134 (inactive); in [3], -0.483 (inactive); in [4] it was -0.844 (inactive); in assay [5], -0.657 (inactive).

With `C=CC[C@@H](OC(=O)Nc1ccc(OC)cc1)c1ccc(O)c2ccccc12`, the composite z-score in assay [1] was determined as 0.42; in assay [6] it was 0.737; in assay [7] it was 0.241; with Torsin-1A (Homo sapiens) [8], 1.31; with Torsin-1A (Homo sapiens) [9] it was 0.625; in [10], 2.03. Besides, the z-score in [2] was -4.89 (inactive); in assay [3], -1.39 (inactive); in assay [4] it was 1.01 (inactive); in [5] it was 4.3 (inactive).

For the molecule `CC(C)C[C@@H]1NC(=O)[C@@H]2C[C@H](C(=O)NCCCCCC[N+](C)(C)C)[C@H](c3ccc(O)cc3)N2C1=O`, the composite z-score is 0.0505 in assay [1]; 0.313 in assay [6]; -0.0448 in [7]; 1.08 in the assay with Torsin-1A (Homo sapiens) [8]; 0.767 with Torsin-1A (Homo sapiens) [9]; 2.03 in [10]. Also, the z-score is 0.0436 (inactive) in assay [2], -0.555 (inactive) in [3], -0.532 (inactive) in [4] and 0.0161 (inactive) in assay [5].

Regarding `CCOC(=O)C1=CC[C@@H](c2ccccc2Cl)N(S(=O)(=O)c2ccc(C)cc2)C1`, the composite z-score is 0.149 in [1]; 0.884 in assay [6]; 0.0569 in [7]; 0.623 with Torsin-1A (Homo sapiens) [8]; 0.738 in the assay with Torsin-1A (Homo sapiens) [9]; -0.53 in [10]. The z-score is -5.35 (inactive) in assay [2], -0.602 (inactive) in [3], 0.173 (inactive) in assay [4] and -0.0077 (inactive) in assay [5].

For the molecule `COc1ccc(C#Cc2ccc3c(c2)[C@]2(C(=O)N3)[C@H](C(=O)NC[C@H](O)c3ccccc3)[C@H]3C(=O)O[C@H](c4ccccc4)[C@H](c4ccccc4)N3[C@@H]2c2ccccc2OCCO)cc1`, the composite z-score in assay [1] was 0.0762; in [6], 0.924; in assay [7] it was 0.421; with Torsin-1A (Homo sapiens) [8], 0.123; with Torsin-1A (Homo sapiens) [9] it was 0.535; in assay [10], 1.68. The z-score was -5.79 (inactive) in assay [2], -0.494 (inactive) in [3], -0.463 (inactive) in [4] and -0.336 (inactive) in assay [5].

Turning to `COCCOC(=O)N1C(=O)[C@@]2(c3ccccc31)[C@H](C(=O)NC[C@H](O)c1ccccc1)[C@H]1C(=O)O[C@H](c3ccccc3)[C@H](c3ccccc3)N1[C@@H]2c1ccc(OCCO)cc1`, the composite z-score in [1] amounted to 0.788; in assay [6], 0.168; in [7], 0.0588; with Torsin-1A (Homo sapiens) [8] it was 0.646; in the assay with Torsin-1A (Homo sapiens) [9], 0.857; in [10] it was 2.29. For the same molecule, the z-score was -3.37 (inactive) in assay [2], -1.46 (inactive) in [3], -1.83 (inactive) in assay [4] and -0.686 (inactive) in assay [5].

Regarding `[N-]=[N+]=NCc1ccccc1C[C@]1(C(=O)NCCN2CCOCC2)N=C(c2ccc(OCCCO)cc2)O[C@H]1c1ccccc1N=[N+]=[N-]`, the composite z-score in [1] was 0.152; in assay [6], 1.05; in [7], 0.279; with Torsin-1A (Homo sapiens) [8], 0.304; in the assay with Torsin-1A (Homo sapiens) [9] it was 0.283; in assay [10], -0.0478. Further, the z-score in assay [2] is -3.01 (inactive); in assay [3], -0.446 (inactive); in [4] it was 1.65 (inactive); in [5], -0.891 (inactive).

Turning to `COc1ccc([Si](C)(C)[C@@H]2[C@@H](CCn3cc([C@H](O)c4ccccc4)nn3)O[C@]3(C(=O)N(Cc4ccc(N5C(=O)c6cccc7cccc5c67)cc4)c4ccccc43)[C@H]2C)cc1`, the composite z-score was -0.179 in assay [1]; -0.378 in assay [6]; -0.0762 in [7]; -0.0204 with Torsin-1A (Homo sapiens) [8]; -0.169 in the assay with Torsin-1A (Homo sapiens) [9]; -0.0774 in assay [10]. The z-score in [2] is -4.7 (inactive); in assay [3], 0.364 (inactive); in [4], 1.22 (inactive); in assay [5], -1.68 (inactive).

Take `C=CCOC(=O)[C@@H]1[C@H]2C(=O)O[C@H](c3ccccc3)[C@H](c3ccccc3)N2[C@H](c2ccc(OCCOC(=O)[C@@H]3C[C@@H]4C(=O)N[C@@H](Cc5ccccc5)C(=O)N4[C@@H]3c3cccc(OCCO)c3)cc2)[C@@]12C(=O)Nc1ccc(I)cc12`: the composite z-score in [1] is 0.867; in assay [6], -0.184; in assay [7], 0.35; with Torsin-1A (Homo sapiens) [8], 1.3; in the assay with Torsin-1A (Homo sapiens) [9] it was 0.731; in [10] it was 2.16. Besides, the z-score in assay [2] was -0.166 (inactive); in assay [3], -0.525 (inactive); in assay [4], -1.08 (inactive); in [5], 0.0071 (inactive).

On to `CC(C)c1ccc(NN2C(C(O)c3cccc(O)c3)C=CC3C(=O)N(c4ccccc4)C(=O)C32)cc1` (stereo not given), for which the composite z-score in assay [1] turned out to be 0.125; in assay [6], 1.52; in assay [7], 0.0236; with Torsin-1A (Homo sapiens) [8], 0.77; in the assay with Torsin-1A (Homo sapiens) [9], 1.3; in assay [10], 0.671. The z-score in [2] is -0.392 (inactive); in assay [3], -0.406 (inactive); in [4] it was 1.39 (inactive); in assay [5] it was 1.67 (inactive).

Regarding `COC(=O)[C@@]1(Cc2ccccc2)[C@H]2c3cc(C(=O)N(C)C)n(Cc4cc(C)n(C)n4)c3C[C@H]2CN1C(=O)c1ccccc1`, the composite z-score in assay [1] was 0.0704; in assay [6] it was 1.63; in assay [7], 0.606; in the assay with Torsin-1A (Homo sapiens) [8], 1.31; with Torsin-1A (Homo sapiens) [9], 1.99; in [10], 0.278. In addition, the z-score was -1.31 (inactive) in assay [2], 0.381 (inactive) in [3], 2.3 (inactive) in assay [4] and 1.92 (inactive) in assay [5].
